# High-throughput results: PubChem BioAssay, National Center for Advancing Translational Sciences (NCATS)
# In the library only some 1.4% were active in any assay of this set; here they are far more common.
# NS1 function inh = inhibitors of influenza NS1 protein function | Potency, µM (doses to about 46.1 µM), for the others: at the highest dose activity, positive = more growth | actives 0.4% (n = 270,000) | AID 2326; calls by dose curve; also: actives are rising curves; nearly all actives have a fitted effect of over 50% in size
#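 A cell-based growth assay was used: compounds that relieve NS1-induced slow growth of budding yeast raise OD600. Assay medium was yeast nitrogen base with ammonium sulphate and -URA supplement, pH 6.0, with 2% galactose.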
# SARS PLpro yeast = blocks SARS-CoV papain-like protease in a yeast assay; S. cerevisiae expressing SARS-CoV PLpro, growth rescue; Potency, µM (titrated, usually from 32.9 µM), for inactives: top-dose activity, positive = growth rescue, most hits filed as activators; actives 0.19% (n = 330,000); AID 485353; calls by dose curve; also: 0% is about no effect; nearly all actives have a fitted effect of over 55% in size
# AmpC inh detg = blocks E. coli AmpC beta-lactamase in detergent assay; P00811; AmpC hydrolysis of nitrocefin, absorbance 480 nm, 0.01% Triton; Potency, µM (titrated, usually from 114 µM), for inactives: top-dose activity change, negative = inhibition, usual class: inhibitors; actives 0.041% (n = 370,000); AID 485294;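 also: 0% = no-compound wells and -100% = no-enzyme wells; nearly all actives have a fitted effect of over 25% in size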
#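 20 mM phosphate pH 7.0 + 0.01% (detergent screen) or 0.0001% Triton X-100; 5.3 nM AmpC reagent; cpd preinc 15 min RT; nitrocefin (800 uM stock) to start; A480 q20 s × 4 min; Activity was normalised to no-enzyme and no-compound control wells.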
# Giardia FBPA inh-1 = blocks Giardia fructose-bisphosphate aldolase activity. A8B2U2. actives 0.71% (n = 290,000). purified Giardia FBPA. Potency, µM (doses to about 59.6 µM), inactives show top-dose activity, negative = inhibition, hits mostly inhibitors; also: % is scaled to controls: 0 for no effect and ±100 for the full control effect; nearly all actives have a fitted effect of over 55% in size
#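 Giardia FBPA (40 nM reagent) was preincubated 10 min at RT with compound (up to 57.5 uM final), then substrate plus GAPDH/TPI/NAD/arsenate coupling system with diaphorase/resazurin was added; resorufin fluorescence (525/598 nm) was read after 20 min.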
# AmpC no deterg = blocks E. coli AmpC beta-lactamase in detergent-free assay; AmpC nitrocefin hydrolysis, absorbance 480 nm, 0.0001% Triton; Potency, µM (series often up to 57.1 µM), without a hit: top-dose activity change, negative = inhibition, most hits filed as inhibitors; actives 0.52% (n = 330,000);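 also: plate controls were no compound for no effect and no enzyme for full effect; nearly all actives have a fitted effect of over 20% in size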
#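 AmpC (5.3 nM in the dispensed reagent) in 20 mM phosphate pH 7.0 with 0.01% (detergent screen) or 0.0001% Triton X-100 was preincubated with compounds for 15 min at room temperature. Nitrocefin was then added from an 800 uM solution, and hydrolysis was followed at 480 nm.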
# Giardia growth = blocks growth of Giardia lamblia trophozoites. AID 2785. shares compounds with Giardia FBPA inh-1. actives 5% (n = 1,500). Giardia lamblia trophozoite growth inhibition. Potency, µM (highest dose often 57.5 µM), inactives show at the highest dose activity change, negative = inhibition, usual class: inhibitors;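 also: trophozoites exposed to compound for 48 h at 37 °C; % is scaled to controls: 0 for no effect and ±100 for the full control effect; nearly all actives have a fitted effect of over 70% in size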
# Mammalian tox = counter-screen for Giardia aldolase inhibitors: mammalian cell toxicity | shares compounds with Giardia FBPA inh-1 | mammalian cell viability counter-screen, qHTS | Potency, µM (highest dose often 57.5 µM), inactives show at the highest dose viability change, negative = toxicity, usual class: inhibitors | actives 4% (n = 1,500) | AID 2786;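 also: Chinese hamster ovary cells used as mammalian cytotoxicity surrogate; viability measured as cellular ATP by luminescence; compound exposure lasted 48 h before reading; % is scaled to controls: 0 for no effect and ±100 for the full control effect; nearly all actives have a fitted effect of over 60% in size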
# Giardia FBPA inh-2 = confirmation of Giardia fructose-bisphosphate aldolase inhibitors. Potency, µM (titrated, usually from 57.5 µM), inactives show top-dose activity change, negative = inhibition, hits mostly inhibitors. purified Giardia aldolase enzyme activity, qHTS. shares compounds with Giardia FBPA inh-1. actives 5% (n = 1,500); also: % is scaled to controls: 0 for no effect and ±100 for the full control effect; nearly all actives have a fitted effect of over 45% in size
# Rabbit aldolase = blocks rabbit muscle aldolase in Giardia aldolase selectivity test. shares compounds with Giardia FBPA inh-1. Rabbit muscle FBPA enzyme inhibition, selectivity counter-screen. AID 2794. Potency, µM (titrated, usually from 57.5 µM), for inactives: top-dose activity, negative = inhibition, most hits filed as inhibitors. actives 4% (n = 1,500); also: % is scaled to controls: 0 for no effect and ±100 for the full control effect; nearly all actives have a fitted effect of over 60% in size
# Target sequence (P00883 whole entry, looked up): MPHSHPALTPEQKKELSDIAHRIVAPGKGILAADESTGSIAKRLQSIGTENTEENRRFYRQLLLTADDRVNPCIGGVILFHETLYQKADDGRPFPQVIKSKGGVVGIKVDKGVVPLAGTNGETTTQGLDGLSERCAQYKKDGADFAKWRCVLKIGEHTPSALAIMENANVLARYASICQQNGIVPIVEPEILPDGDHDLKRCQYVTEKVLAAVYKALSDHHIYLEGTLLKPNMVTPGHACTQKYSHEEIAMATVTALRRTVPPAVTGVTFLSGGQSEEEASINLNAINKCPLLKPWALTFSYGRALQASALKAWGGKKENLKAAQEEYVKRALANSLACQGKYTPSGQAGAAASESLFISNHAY
# GAPDH coupling = counter-screen for Giardia aldolase inhibitors: GAPDH coupling enzyme. AID 2795. Potency, µM (top dose mostly 57.5 µM), without a hit: at the top dose activity change, negative = inhibition, actives largely listed as inhibitors. GAPDH coupling enzyme counterscreen, biochemical, qHTS. actives 6% (n = 1,500). shares compounds with Giardia FBPA inh-1; also: % is scaled to controls: 0 for no effect and ±100 for the full control effect; nearly all actives have a fitted effect of over 55% in size
# Starred values were filed as active, the others as inactive; ? = inconclusive; · = no result shown; [ ] = another dose, or the depositor's remark. Unless noted, calls follow the shape of the dose curve; as a rule, active = well fitted curve in the direction sought with a large enough effect; inconclusive = small, poorly fitted or top-dose-only effect, or another doubt; inactive = no such curve, though single readings can be large; an effect the other way counts as inactive or inconclusive. Potency is read from the fitted curve at half-maximal effect.
SMILES,NS1 function inh,SARS PLpro yeast,AmpC inh detg,Giardia FBPA inh-1,AmpC no deterg,Giardia growth,Mammalian tox,Giardia FBPA inh-2,Rabbit aldolase,GAPDH coupling
CC1=C(C(=O)NCc2ccc(Cl)cc2)C2(CCC(C)CC2)OC1=O (stereo not given),-1%,-8%,1%,1%,36%,·,·,·,·,·
CCCCN(Cc1ccco1)C(=O)C1CCCN(c2ncnc3c2nc2n3CCCCC2)C1 (stereo not given),-53%,-2%,-1%,·,157%,·,·,·,·,·
Cc1nc(NC(=S)NC(=O)c2ccco2)sc1C(=O)N(C)C,8%,3%,-2%,10µM*,-6%,-5%[38.3 µM],-14%,-2%,7%,5%
COc1ccc(-c2nnnn2C(C)C)cc1,-3%,1%,-2%,1%,7%,·,·,·,·,·
CCCCCCCCCCCCCCCC(=O)NCCc1c[nH]c2ccccc12,5%,0%,6%,8%,-15%,·,·,·,·,·
CCCCn1c(N)c(N(CC)C(=O)c2cc(OC)cc(OC)c2)c(=O)[nH]c1=O,·,-1%,-3%,-2%,-11%,·,·,·,·,·
CNC(=O)CSc1nc2nn(-c3ccccc3)c(=O)c-2c2n1CCCCC2,0%,5%,1%,2%,-10%,·,·,·,·,·
CCCC(=O)NC(c1ccco1)c1cc(Cl)c2cccnc2c1O (stereo not given),-170%,-28%,7%,?,-13%,·,·,·,·,·
CCCCOC(=O)C1[C@H]2C(=O)N(Cc3cccs3)C[C@]23C=C[C@H]1O3 (stereo not given in full),9%,0%,-2%,1%,76%,·,·,·,·,·
O=C(NCSc1ccncn1)c1ccccc1,-3%,-11%,-9%,16µM*,-6%,8%[10.4 µM],1%,7%,5%,10%
O=C(N/N=C/c1c(O)n(Cc2ccccc2)c(=O)c2ccccc12)c1cccnc1,·,?,-8%,-11%,-50%,·,·,·,·,·
Cc1ccc(-n2nc3c(N4CCC(C(=O)NCCc5ccco5)CC4)nnc(C)c3c2C)cc1,1%,-5%,2%,·,143%,·,·,·,·,·
O=[N+]([O-])c1cccc(NC(=S)N2CCOCC2)c1,4%,-1%,-5%,0%,-18%,·,·,·,·,·
CCc1nnc(NC(=O)CN2CCN(CC)CC2)s1,1%,-3%,-1%,3.5µM*,-14%,2%[10.4 µM],1%,9%,6%,14%
Cc1c(Cc2ccc3c(c2)OCO3)sc(NC(=O)c2cccc3ccccc23)c1C(N)=O,5%,-25%,-6%,-5%,-29%,·,·,·,·,·
CC(=O)Nc1ccc(-c2ccc(NC(C)=O)c(O)c2)cc1O,1%,1%,-5%,-29%,-48%,-5%[38.3 µM],-19%,2.6µM*,-26%,?
O=C(O)c1ncn(Cc2ccccc2)c1C(=O)O,1%,2%,?,7.9µM*,-13%,?,-4%,7%,3%,6%
O=C(COc1cccnc1[N+](=O)[O-])N1CCN(C(=O)c2ccco2)CC1,1%,-5%,-2%,18µM*,-14%,6%[10.4 µM],2%,-6%,8%,-2%
Cc1cc(C)cc(N2C(=O)CC(Sc3ncn[nH]3)C2=O)c1 (stereo not given),-13%,-5%,-5%,20µM*,-21%,22%,-4%,4%,4%,11%
CCOc1ccc(/C(CCC(=O)O)=N/NC(=S)NC(C)C)cc1,·,0%,?,16µM*,-33%,-16%,18%,4%,15%,10%
Cc1cc(C)c(S(=O)(=O)/N=C2/C=C(Sc3ncn[nH]3)C(=O)c3ccccc32)cc1C,·,-65%,-9%,0.79µM*,-57%,14µM*,20µM*,6.3µM*,7.1µM*,5µM*
